From paper PMC5540273 (PLoS ONE, 2017)

What was measured:
Conditions in all cases: concentration: 1 μM, replicates: in singlicate; n = 1
BMX = system: BMX
BRAF = system: BRAF
BRK = system: T1, BRK
T1 construct: gene PTK6

BRSK1 = system: BRSK1
BRSK2 = system: BRSK2
BTK = system: BTK
BUB1 = system: BUB1
CAMK1B = system: CAMK1B
CAMK1D = system: CAMK1D
CAMK1G = system: CAMK1G
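Also: KINOMEscan kinase panel screen.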

SMILES	%Inh (BMX) [%]	%Inh (BRAF) [%]	%Inh (BRK) [%]	%Inh (BRSK1) [%]	%Inh (BRSK2) [%]	%Inh (BTK) [%]	%Inh (BUB1) [%]	%Inh (CAMK1B) [%]	%Inh (CAMK1D) [%]	%Inh (CAMK1G) [%]
O=C(O)C(F)(F)F.O=c1[nH]ccc2nc(N[C@@H]3CCNC3)nc(Nc3ccc4c(c3)S(=O)(=O)CC4)c12 [GSK2181306]	24	0	18	52	46	29	90.5	98.7	98.6	82
Cc1ccc(O)cc1Nc1ccnc2cc(-c3ccc(CN4CCCCC4)o3)ccc12 [GW557777]	50	22	99.5	0	0	19	0	0	4	6
Cn1cc(-c2ccc3c(c2)CCN3C(=O)Cc2cc(F)cc(C(F)(F)F)c2)c2c(N)ncnc21 [GSK2635225]	15	0	44	0	5	0	11	41	11	0
Cl.Cl.NC(CNC(=O)c1cc(Br)c(-c2ccnc3[nH]ccc23)s1)c1ccccc1 (stereo not shown) [GSK1322949]	5	0	0	50	40	0	77	34	63	27
O=C(Nc1n[nH]c2cc(-c3cccs3)ccc12)C1CC1 [SB-731284]	11	68	0	54	30	54	0	0	6	0
Cc1nn2c(=O)cc(N3CCO[C@H](C)C3)nc2n1Cc1cccc(Cl)c1Cl [GSK2373693]	15	2	13	3	0	0	28	42	9	0
CCNc1nccc(-c2c(-c3ccc(F)cc3)ncn2C2CCN(C)CC2)n1	6	0	0	0	0	0	63	0	17	5
COc1cc(Nc2nccc(N3CCC(NC(=O)Nc4ccc5c(c4)OCO5)C3)n2)cc(OC)c1OC (stereo not shown) [GSK1379766]	0	12	0	0	0	0	43	34	19	9
Cc1ccc(Nc2ccnc(Nc3ccc(C)c(F)c3)n2)cc1O.Cl [GW582868]	12	50	50	0	0	0	44	34	0	0
Cc1cc(-c2c(-c3ccc(F)cc3)ncn2CCCN2CCOCC2)nc(N)n1 [SB-222517]	5	0	0	0	17	0	0	0	12	44
N#Cc1cnc2cc(-c3cnc(CNCCN4CCOCC4)s3)ccc2c1Nc1ccc(Oc2ccccc2)cc1 [GW664114]	62	0	0	0	44	93.9	37	24	12	24
Nc1cccc(-c2ccc3c(N)n[nH]c3c2)c1 [GSK2193613]	5	0	8	58	51	0	21	21	25	4
Cc1ccc(O)cc1Nc1ccnc2ccc(C(C)(C)C)cc12 [GW856805]	19	63	91.4	5	20	0	30	29	28	0
Cn1cc(-c2ccc3c(c2)CCN3C(=O)Cc2cc(F)cc(F)c2F)c2c(N)ncnc21 [GSK2634140]	11	0	22	6	0	0	9	7	28	0
O=C(Nc1c(F)cccc1F)c1cc(C(=O)c2ccccc2F)c[nH]1 [GSK1326180]	18	0	11	0	0	0	31	33	13	6
Fc1cc(Cl)ccc1Nc1ccnc2cc(-c3ccc(CN4CCOCC4)o3)ccc12 [GW560109]	35	39	86	13	0	46	25	24	0	0
